The whole screen tested about 5,600 compounds, of which about 3,100 (55%) were called active. Another 3% or so got no clear call; they are omitted. The set was probably picked from earlier hits. These entries were drawn from the full list. Unmarked numbers belong to inactive results.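 Rule for the calls: active = mean loss of cell viability signal at or above a set limit, and enough replicates individually reaching it; inconclusive = meets only the mean limit or only the replicate share; inactive = meets neither condition.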

A short description of the assay: NIH/3T3 fibroblast cytotoxicity, confirmation, cytotoxicity control, cell-based, cherry-pick, single point, set 2 (AID 651744).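 Note: 0% = median of neutral control wells and 100% = median of positive control wells.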 The note with it: NIH/3T3 viability, CellTiter-Glo ATP luminescence, 90 h; at 24.9 µM; hits give high values. Background: In ATP-based viability assays light output follows the ATP content of the culture.
In the case of `Cc1ccc(S(=O)(=O)Nc2ccc3c(c2)C(=O)N([C@@H](C)CO)C[C@@H](C)[C@H](CN(C)C(=O)Nc2cccc4ccccc24)OCCCC[C@H](C)O3)cc1`, the inhibition was 14.8%.
Consider `C[C@@H]1CCCCO[C@H](CN(C)Cc2ccc(Cl)c(Cl)c2)[C@H](C)CN([C@@H](C)CO)C(=O)c2cc(NC(=O)C3CCCCC3)ccc2O1`, for which the inhibition is 50.7% (active).
Under `C/C=C/c1ccc([C@H]2[C@@H](CNC(C)C)N(c3nc(CC)cs3)[C@H]2CO)cc1` stands 103% (active); under `COc1ccc(NC(=O)N2CC[C@@H]3[C@@H](CO)N(C)c4ccc(-c5cccc(F)c5)cc4[C@@H]32)cc1`, 20.7%; under `COc1ccccc1C#Cc1ccc([C@H]2[C@H](CO)N3CCCCN(C(=O)C4CCC4)C[C@@H]23)cc1`, 105% (active).
`C[C@@H]1CN([C@H](C)CO)C(=O)c2cc(/C=C/c3ccccc3)cnc2O[C@@H]1CN(C)Cc1ccncc1`: the inhibition is 26.2% (active).
Under `C[C@@H]1CCCCO[C@H](CN(C)S(=O)(=O)c2ccc(F)cc2)[C@H](C)CN([C@@H](C)CO)C(=O)c2cc(NS(=O)(=O)c3ccccc3)ccc2O1` stands -19.2%; under `CC(C)NC(=O)N(C)C[C@H]1OCc2cn(nn2)CCCC(=O)N([C@@H](C)CO)C[C@H]1C`, -9.15%; under `C[C@H]1CN([C@@H](C)CO)C(=O)Cc2cc(NC(=O)Cc3cn(C)c4ccccc34)ccc2O[C@@H]1CN(C)Cc1ccc(C(F)(F)F)cc1`, 69.9% (active).
Regarding `C[C@H](CO)N1C[C@H](C)[C@@H](CN(C)S(=O)(=O)c2cccc(F)c2)OCc2ccccc2-c2c(n(C)c3ccccc23)C1=O`, the inhibition is 4.71%.
Under `C[C@H](CO)N1C[C@H](C)[C@H](CN(C)Cc2cccnc2)Oc2cc(C#CC3CCCC3)ccc2S1(=O)=O` stands 104% (active); under `C[C@@H]1CN([C@H](C)CO)S(=O)(=O)c2ccc(C#CCC3CCCC3)cc2O[C@H]1CN(C)C(=O)CC1CC1`, 103% (active).
For `CC(C)NC(=O)Nc1ccc2c(c1)C(=O)N([C@@H](C)CO)C[C@H](C)[C@H](CN(C)S(=O)(=O)c1ccc(Cl)cc1)OCCCC[C@H](C)O2` the value was 14%.
As to `Cc1cc(C(=O)Nc2cccc3c2O[C@@H](CN(C)Cc2ccc(C(=O)Nc4ccccc4N)cc2)[C@H](C)CN([C@@H](C)CO)C3=O)n(C)n1`, the inhibition was 10.2%.
On to `CCc1cnc(N2[C@H](C#N)[C@H](c3ccc(C4=CCCC4)cc3)[C@@H]2CO)s1`, for which the inhibition is 7.03%.
Take `C[C@H](CO)N1C[C@H](C)[C@@H](CN(C)Cc2ccc(C(=O)Nc3ccccc3N)cc2)Oc2c(NC(=O)c3ccc(-c4nccs4)cc3)cccc2C1=O`: the inhibition is 42% (active).
In the case of `COc1ccc(S(=O)(=O)Nc2ccc3c(c2)C(=O)N([C@@H](C)CO)C[C@H](C)[C@@H](CN(C)Cc2ccc(C(F)(F)F)cc2)O3)cc1`, the inhibition was 5.53%.
For `CN1c2ccc(-c3ccccc3)cc2[C@@H]2[C@@H](CCN2C(=O)c2ccncc2)[C@@H]1CO` the value was 18.7%; for `Cc1ccccc1-c1ccc([C@@H]2[C@H](CO)N3CCCCN(S(=O)(=O)c4ccc(F)cc4)C[C@@H]23)cc1`, 102% (active); for `CC(=O)NC[C@@H]1[C@@H](c2ccc(-c3ccccc3F)cc2)[C@@H](CO)N1C(=O)C1CC1`, -15.5%.
Under `O=C(NCc1ccccn1)[C@@H]1[C@@H](CO)[C@@H]2Cn3c(ccc(/C=C/c4ccccc4)c3=O)[C@H]1N2CC1CC1` stands 47.4% (active).
For `O=C(NCC1CCCCC1)[C@H]1[C@H](CO)[C@H]2Cn3c(cccc3=O)[C@H]2N1C(=O)CC1CC1`, the inhibition was 2.76%.

One may read the inhibition as the relative decrease from the control value, in per cent.

Values taken from PubChem BioAssay AID651744 (Broad Institute, 2012).
